“And” between values parts separate entries of the source, which are not always exact repeats. Equal values may be shown once. About 320 (0.23%) of roughly 140,000 compounds were called active. The sample holds actives, similar compounds and a random draw of the others, so the mix is not that of the screen. Cut-off read from the data, not from the text of the source: active = z-score mostly below about -2.9 (no sharp cut-off); inactive = mostly above about -1.9.
System: CapD gamma-glutamyltranspeptidase (Bacillus anthracis Ames Ancestor)
Assay: inhibition of CapD gamma-glutamyltranspeptidase – biochemical, fluorescence intensity, primary screen (AID 492967)
Conditions: purified CapD enzyme, fluorescence intensity read-out; stronger effect = lower value

SMILES | z-score
O=C(NC(=O)N1CCOCC1)c1ccc(S(=O)(=O)N2CCOCC2)cc1 | 0.605 (inactive)
Cc1cc2c(cc1C)CSC(c1cc(Cl)cc(Cl)c1O)SC2 | -0.005 (inactive) and -0.385 (inactive)
CC(C)Oc1ccccc1C(N)=O | -0.285 (inactive)
Cc1ccc(NC(=O)c2ccccc2N)cc1C | 29 (inactive)
NC(=S)c1ccc(-c2csnn2)cc1 | -0.465 (inactive)
Nc1[nH]c(=S)sc1C(=O)Nc1nccs1 | -5.56 (active)
Cc1ccc2cc3cc(C(=O)NCc4ccc(F)cc4)oc3nc2c1 | 50.4 (inactive)
CCCCc1ccc2nc(N)sc2c1 | -0.715 (inactive)
COc1ccc(C2Nc3ccccc3C(=O)N2c2ccccc2)cc1CSc1nc2ccccc2s1 (configuration not stated) | 34.5 (inactive)
CN(Cc1ccccc1)C(=O)Cn1ncc2c3ccccc3n(Cc3ccccc3F)c2c1=O | 0.685 (inactive)
CCOC(=O)c1ccc(NC(=O)N2CCC(CN3CCCCCC3)CC2)cc1 | -1.43 (inactive)
OC(CSCc1ccc(Cl)cc1)(c1ccccc1)c1ccccc1 | -0.53 (inactive)
CC(NC(=O)Cn1nc(-c2ccc(Cl)cc2)c2ccccc2c1=O)c1ccccc1 (configuration not stated) | -0.405 (inactive)
Cn1cc(CC(=O)Nc2ccccc2)c2ccccc21 | -0.8 (inactive)
COC(=O)c1c(NC(=O)Cn2nc([N+](=O)[O-])c(Br)c2C)sc2c1CCC(C)C2 (configuration not stated) | -0.48 (inactive)
COc1ccc(CCNC(=O)CCC(=O)Nc2nc(-c3cc4ccccc4oc3=O)cs2)cc1OC | 0.27 (inactive)
O=C1NC(=S)N/C1=C/c1cc(I)cc(I)c1O | -0.725 (inactive)
O=C(OC1CCCCC1=O)c1ccc(O)cc1 (configuration not stated) | -0.295 (inactive)
CCn1c2ccccc2c2cc(CN3CCN(C(=O)c4ccccc4OC)CC3)ccc21 | 14 (inactive)
CCC(C)c1ccc(N2C(=O)C=CC2=O)cc1 (configuration not stated) | -0.045 (inactive)
Cc1c(Cl)cccc1NC(=O)c1ccc(-n2cccn2)c([N+](=O)[O-])c1 | 2.56 (inactive)

SMILES | z-score
CCCNC(=O)Nc1ccc2snnc2c1 | 26.7 (inactive)
COc1ccc(N2CCN(c3ncnc4sc(C(=O)NCc5ccccc5OC)c(C)c34)CC2)cc1 | -0.385 (inactive)
FC(F)(F)C1=CC=NCCN1 | -4.38 (active)
CSc1ccc(-c2ncnn2-c2ccc(Cl)cc2)cc1 | -0.715 (inactive)
CC(=O)N1CCCN(S(=O)(=O)c2cccc3nonc23)CC1 | -0.285 (inactive)
Cc1cccc(N2CCN(C(=O)c3cccc(N4C(=O)C5C6C=CC(C6)C5C4=O)c3)CC2)c1C (configuration not stated) | -0.42 (inactive)
CCC(C(=O)Nc1cccc(OC)c1)N1C(=O)CCn2nccc21 (configuration not stated) | 0.745 (inactive)
CCOC(=O)CC(=O)CSc1nc2c(sc(=S)n2CCc2ccccc2)c(=O)n1Cc1ccco1 | 0.52 (inactive)
CCOC(=O)C1=C(C)NC(C)=C(C(=O)OCC)C1c1cn(-c2ccccc2)nc1-c1ccc(F)cc1 | 3.54 (inactive)
CCOc1ncccc1C(=O)Nc1cccc(C(F)(F)F)c1 | -0.145 (inactive)
CN(CC(=O)O)S(=O)(=O)c1ccc2oc3ccccc3c2c1 | 0.355 (inactive)
CC(C)Oc1ccccc1Oc1ccc([N+](=O)[O-])cn1 | -0.145 (inactive)
CCC(=O)NCCc1nc2ccccc2n1CC | -0.29 (inactive)
COc1ccc(C(=O)OC2CC(C)=CCC3(C)CCC(O)(C(C)C)C23)cc1O (configuration not stated) | -0.385 (inactive)
CCCCOc1ccc(C(=O)Nc2ccc3nc(SCC(=O)NCC4CCCO4)sc3c2)cc1 (configuration not stated) | 0.345 (inactive)
COC(=O)c1c(NC(=O)c2c(-c3c(Cl)cccc3Cl)noc2C)sc2c1CCCC2 | -0.55 (inactive)
CCN(CC)C(=O)Cn1ncc2c3ccccc3n(Cc3ccccc3)c2c1=O | 2.73 (inactive)
CCN1C[C@]2(OC(=O)c3ccccc3NC(C)=O)CC[C@H](OC)[C@@]34C2C[C@@H]([C@@H]13)[C@@]1(O)C[C@H](OC)[C@H]2CC4[C@]1(O)[C@H]2OC (some centres not stated) | 7.48 (inactive)
COC(=O)c1sc(-c2cccs2)cc1NS(=O)(=O)c1ccccc1 | 41.9 (inactive)
O=C(CSc1nc2ccc(Br)cc2c(=O)n1-c1ccccc1)NCc1ccco1 | 0.585 (inactive)
N#Cc1c(-c2ccccc2)cc(-c2ccccc2)c(C#N)c1N | 21 (inactive)

SMILES | z-score
O=C(O)c1cc2cccnc2nc1C(F)(F)F | -0.285 (inactive)
CCOC(=O)C1=NN(C(=O)CCc2ccccc2)C(O)(c2ccc(Cl)cc2)C1 (configuration not stated) | -1.38 (inactive)
COc1ccc(CCNC(=O)c2cn(C)c(=O)c3cc(OC)c(OC)cc23)cc1OC | 1.5 (inactive)
Nc1ccc2c(c1)C/C(=C\c1ccco1)C2=O | -3.17 (inactive)
ClCCOc1nc(N2CCOCC2)nc(N2CCOCC2)n1 | -0.68 (inactive)
O=[N+]([O-])c1cccc(C2(O)CN(c3ccc(Cl)cc3)C3=[N+]2CCCS3)c1 (configuration not stated) | 0.185 (inactive)
O=C1NC(=S)N/C1=C\c1c(F)cccc1Cl | -4.06 (active)
O=C1CCCC2=C1C(c1ccc(Cl)cc1)c1c(ccc3ccccc13)N2 (configuration not stated) | 0.255 (inactive)
C=CCN1CCN(C(=O)C2CC2)CC1 | 0.655 (inactive)
CCN1C(=O)/C(=C2/Sc3ccccc3N2CCCS(=O)(=O)O)SC1=S | -3.94 (active)
CCOc1ccc(CCNC(=O)c2nnc(-c3cccnc3)o2)cc1OCC | 0.25 (inactive)
Cc1ccccc1Cn1c(CCNC(=O)C(C)(C)C)nc2ccccc21 | -0.49 (inactive)
COc1ccc(/C=C/C(=O)N2CCN(C(c3ccccc3)c3ccccc3)CC2)cc1OC | 4.64 (inactive)
CC1(C)CC(=O)C(=Cc2c[nH]c3ccccc23)C(=O)C1 | -4.71 (active)
CC(Oc1ccc(OC(C)C(=O)/C=C/N(C)C)cc1)C(=O)/C=C/N(C)C (configuration not stated) | -1.18 (inactive)
O=C(CN1C(=O)CC(c2ccccc2)Sc2ccccc21)NCc1ccccc1 (configuration not stated) | -0.28 (inactive)
O=C(O)Cn1cc(/C=C2\C(=O)NN(c3ccccc3)C2=O)c2ccccc21 | -6.26 (active)
CC(=O)c1cc(Cl)cc(Cl)c1OC(=O)c1c(-c2c(Cl)cccc2Cl)noc1C | -0.58 (inactive)
Cc1nc(Nc2ccc(S(N)(=O)=O)cc2)nc(Nc2ccc(S(N)(=O)=O)cc2)c1Br | -0.56 (inactive)
CC1(C)c2ccccc2N2CCC(=O)NC21/C=C/c1cccnc1 (configuration not stated) | 0.115 (inactive)
